Results as given in the supplement of paper PMC10670038.
Counter-ions that a name gives are not always drawn. ± gives the standard deviation of the averaged measurements. Whole data set: some 2,000 compounds, median “relative cell viability vs DMSO, compound alone” near 1.1, cut for the lowest 2% near 0.29. This is one part of a sample in which the lowest values are shown more often than they occur.

Each compound was assayed on TE10 (assay: relative cell viability vs DMSO, compound alone (fraction); TE10 is an esophageal squamous carcinoma line; higher = less cytotoxic). Conditions: 2 µM; 48 h.
Procedure: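 TE10 ESCC cells (1,000/well, 384-well plates) were treated with Selleck bioactive library compounds at 2 uM alone for 48 h. Viability was read by CellTiter-Glo and expressed relative to DMSO wells. Two technical replicates (A, B).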
In the case of `C[C@H]1CCC/C=C/[C@@H]2C[C@H](O)C[C@H]2[C@H](O)/C=C/C(=O)O1` [Brefeldin A], the relative cell viability is reported as 0.2497 ± 0.0017. For `C[C@@H]1CC[C@@]2(OC1)O[C@H]1C[C@H]3[C@@H]4CC=C5C[C@@H](O[C@@H]6O[C@H](CO)[C@@H](O[C@@H]7O[C@@H](C)[C@H](O)[C@@H](O)[C@H]7O)[C@H](O)[C@H]6O[C@@H]6O[C@@H](C)[C@H](O)[C@@H](O)[C@H]6O)CC[C@]5(C)[C@H]4CC[C@]3(C)[C@H]1[C@@H]2C` [Dioscin], the relative cell viability was 0.189 ± 0.051. `CC1=C(O)C(=O)C=C2C1=CC=C1[C@@]2(C)CC[C@@]2(C)[C@@H]3C[C@](C)(C(=O)O)CC[C@]3(C)CC[C@]12C` [Celastrol] showed a relative cell viability of 0.306 ± 0.0087. With `Cc1cc(C(C#N)c2ccc(Cl)cc2)c(Cl)cc1NC(=O)c1cc(I)cc(I)c1O` (stereo not given) [Closantel] the relative cell viability was 1.12 ± 0.019. With `Cc1c(N)nc(C(CC(N)=O)NCC(N)C(N)=O)nc1C(=O)NC(C(=O)NC(C)C(O)C(C)C(=O)NC(C(=O)NCCc1nc(-c2nc(C(=O)NCCC[S+](C)C)cs2)cs1)C(C)O)C(O[C@@H]1O[C@@H](CO)[C@@H](O)[C@H](O)[C@@H]1O[C@H]1O[C@H](CO)[C@@H](O)[C@H](OC(N)=O)[C@@H]1O)c1cnc[nH]1` (stereo not given in full) [Bleomycin Sulfate] the relative cell viability was 0.856 ± 0.038. For `Cc1c(Cl)c(OCC(=O)N2CCN(C)CC2)nc2sc(C(=O)NC3CC3)c(N)c12`, the relative cell viability was 1.04 ± 0.019. `Cc1sc2c(c1C)C(c1ccc(Cl)cc1)=N[C@@H](CC(=O)OC(C)(C)C)c1nnc(C)n1-2` showed a relative cell viability of 0.9008 ± 0.0079. `O=[N+]([O-])C=Cc1ccc2c(c1)OCO2` [MNS (3,4-Methylenedioxy-β-nitrostyrene, MDBN)] showed a relative cell viability of 0.742 ± 0.054. Work on `CC(C)=CCC[C@]1(C)C=Cc2c(O)c3c(c(CC=C(C)C)c2O1)O[C@]12C(=C[C@@H]4C[C@H]1C(C)(C)O[C@@]2(C/C=C(/C)C(=O)O)C4=O)C3=O` [Gambogic Acid] yielded a relative cell viability of 0.0673 ± 0.0049. For `O=S(=O)(F)Cc1ccccc1`, the relative cell viability was 0.978 ± 0.021. Work on `O=C(O)CCCc1ccc(N(CCCl)CCCl)cc1` [Chloroambucil] yielded a relative cell viability of 1.14 ± 0.012. `O=C1CCC[C@@H]2[C@H]3CCCN4CCC[C@@H](CN12)[C@@H]34` [(+)-Matrine] showed a relative cell viability of 1.1 ± 0.059. In the case of `C=CC[C@]1(O)CC[C@H]2[C@@H]3CCC4=CC(=O)CCC4=C3C=C[C@@]21C` [Altrenogest], the relative cell viability is reported as 1.115 ± 0.0019. With `CN1C2CC(O)CC1C1OC12` (stereo not given) [Scopine] the relative cell viability was 0.808 ± 0.14. For `Cc1sc2c(c1C)C(c1ccc(Cl)cc1)=NC(CC(N)=O)c1nnc(C)n1-2` (stereo not given), the relative cell viability was 0.954 ± 0.053.
